The source of these data is PubChem BioAssay (NCI).

Holding throughout (assay): NCI-60 one-dose screen, 48 h (100 = growth as untreated, 0 = no growth, -100 = all killed)
What all share (settings): 10 µM unless noted

Experiment [1] deals with T-47D breast.
Experiment [2] relates to BT-549 breast.
Experiment [3] relates to MDA-MB-435 melanoma.
Experiment [4] concerns SW-620 colon.
The test system of experiment [5] is MCF7 breast.
In experiment [6] the test system is HCT-116 colon.
In experiment [7] the test system is HCC-2998 colon.
For experiment [8], the system named is KM12 colon.

Compounds without any hit were thinned out: in the full panel of roughly 83,000, 20% have a hit.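 Single-dose data. Exposure time 48 hours. Values below 10 considered active.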 Values without a mark were called inactive. The source made the active and inactive calls.

Turning to `C=CCn1c(C)nc2ccc(Nc3nc(Nc4ccc5nc(C)n(CC=C)c5c4)c4ccccc4n3)cc21`, the growth in experiment [1] is -91% (active); in experiment [2], 72.1%; in experiment [3], -78% (active); in experiment [4], -80.5% (active); in experiment [5], -87.9% (active); in experiment [6] it was -97.8% (active). In addition, the figures for the growth in experiment [7] and in experiment [8] were -52.7% (active) and -84.8% (active), respectively.

With `COC1=CC(c2ccc[nH]2)=N/C1=C\c1[nH]c(C)c(C(=O)OC(C)C)c1C`, the growth in experiment [1] was -69.2% (active); in experiment [2], -7.21% (active); in experiment [3], -66.2% (active); in experiment [4] it was -29.2% (active); in experiment [5], -35.5% (active); in experiment [6], -90.3% (active). Further, the growth in experiment [7] was -53.2% (active); in experiment [8], -66.3% (active).

`COc1ccc(C(=O)C/C(=C\c2ccc(Cl)cc2)C(=O)NCc2ccccc2)cc1`: the growth was 65.3% in experiment [1]; 110% in experiment [2]; 68.8% in experiment [3]; 98.2% in experiment [4]; 86.1% in experiment [5]; 82.5% in experiment [6]. In addition, the growth in experiment [7] was 93.1%; in experiment [8] it was 99.7%.

As for `Nc1n[nH]c2ccc([C@H]3[C@@H]4C5CCC(C5)[C@@H]4c4c(ccc5[nH]ncc45)N3S(=O)(=O)C3CC3)cc12` (stereo not given in full), the growth was 64.6% in experiment [1]; -2.63% (active) in experiment [2]; -35.3% (active) in experiment [3]; 21.9% in experiment [4]; 13.1% in experiment [5]; 4.97% (active) in experiment [6]. The growth in experiment [7] is 18.4%; in experiment [8], 7.27% (active).

Turning to `CNc1nnc2n(-c3ccccc3)c(=O)c3cnn(-c4ccccc4)c3n12`, the growth is 37.1% in experiment [1]; 74% in experiment [2]; 98.2% in experiment [3]; 105% in experiment [4]; 86.7% in experiment [5]; 77.7% in experiment [6]. For the same molecule, the results for the growth in experiment [7] and in experiment [8] were 112% and 87.4%, respectively.

With `COc1ccc(/C=C(\C#N)n2nnc3cc(Cl)ccc32)cc1`, the growth in experiment [1] is 17.2%; in experiment [2] it was -1.84% (active); in experiment [3], -61.6% (active); in experiment [4] it was 8.09% (active); in experiment [5] it was 1.74% (active); in experiment [6] it was -9.51% (active). In addition, the growth was -30.2% (active) in experiment [7] and 5.89% (active) in experiment [8].

Consider `CCN(CC)CCn1c2ccc(OC)cc2c2sc3cc(OC)ccc3c(=O)c21`, for which the growth is 48.5% in experiment [1]; 61.7% in experiment [2]; 35.7% in experiment [3]; 8.87% (active) in experiment [4]; 4.61% (active) in experiment [5]; 4.6% (active) in experiment [6]. Further, the values for the growth in experiment [7] and in experiment [8] were 35.7% and 22.4%, respectively.

For the molecule `COC(=O)c1cc(N=C2NC(=O)/C(=C/C=C/c3ccccc3)S2)ccc1O`, the growth in experiment [1] was 32.8%; in experiment [2], 48.5%; in experiment [3] it was -35.6% (active); in experiment [4], 31.4%; in experiment [5], 17.9%; in experiment [6] it was 18.2%. The growth in experiment [7] is 49.1%; in experiment [8], 23.1%.

Take `c1ccc(-c2oc(-c3ccccc3)c(CN3CCCCC3)c2CN2CCCCC2)cc1`: the growth is 8.84% (active) in experiment [1]; 43.3% in experiment [2]; 31.7% in experiment [3]; 39.6% in experiment [4]; 11.7% in experiment [5]; 20.9% in experiment [6]. Moreover, the results for the growth in experiment [7] and in experiment [8] were -22.9% (active) and 22%, respectively.

As to `C#Cc1c2c(c(OC)c3c1OCO3)[C@H]([C@H]1OC(=O)c3c1ccc(OC)c3OC)N(C)CC2`, the growth in experiment [1] was 86.7%; in experiment [2], 90%; in experiment [3], 7.84% (active); in experiment [4] it was 84.5%; in experiment [5] it was 55.5%; in experiment [6] it was 89.8%. Moreover, the growth in experiment [7] was 86.4%; in experiment [8], 59.9%.

For the molecule `CCOC(=O)c1cc2c(n1C)-c1nc(NC(C)=O)sc1CCC2`, the growth in experiment [1] was 51.8%; in experiment [2] it was 71.8%; in experiment [3], 98.5%; in experiment [4], 93.3%; in experiment [5] it was 61.6%; in experiment [6], 75.4%. The growth in experiment [7] is 113%; in experiment [8] it was 87.7%.

`CN(C)CC(C)(C)C(=O)/C=C/c1ccccc1`: the growth was -30.8% [25 µM] (active) in experiment [1]; -65% [25 µM] (active) in experiment [2]; -35.9% [25 µM] (active) in experiment [3]; -59.1% [25 µM] (active) in experiment [4]; -13.6% [25 µM] (active) in experiment [5]; -87.1% [25 µM] (active) in experiment [6]. Also, the growth was -75.7% [25 µM] (active) in experiment [7] and -22.8% [25 µM] (active) in experiment [8].

Turning to `CCOC(=O)c1ccc(NC(=O)c2nc(-c3cc(OC)c(OC)c(OC)c3)n(-c3ccc(Cl)cc3)n2)cc1`, the growth was 77.6% in experiment [1]; 74.6% in experiment [2]; 88.9% in experiment [3]; 105% in experiment [4]; 86.7% in experiment [5]; 87.8% in experiment [6]. For the same molecule, the growth in experiment [7] is 107%; in experiment [8], 94%.

Consider `CCO/C=N/C1=C(C#N)C(c2ccc(Cl)cc2)c2sc3c(F)cccc3c2O1` (stereo not given), for which the growth in experiment [1] was 54.8%; in experiment [2], 68.8%; in experiment [3], -30.4% (active); in experiment [4] it was 35.5%; in experiment [5], 26%; in experiment [6], 54.2%. For the same molecule, the results for the growth in experiment [7] and in experiment [8] were 84.2% and 42.2%, respectively.

In the case of `COc1ccc(C(=O)N2c3ccccc3Sc3ccccc32)c(OC)c1`, the growth in experiment [1] was 41.5%; in experiment [2], 16.9%; in experiment [3], -43% (active); in experiment [4] it was 24.8%; in experiment [5], 19.9%; in experiment [6], 9.42% (active). The growth in experiment [7] was 12.8%; in experiment [8], 14.3%.
